# According to ChEMBL document CHEMBL3988442, “University of Dundee, Small-Polar-MMV Screening Library” (2021):
# The campaign covered roughly 48,000 compounds. About 13,000 (27%) showed an effect of 50% or more. Some of the results follow.
# Tested on: Wolbachia pipientis
# Assay: Anti-Wolbachia Cell-Based Screen
# Format: functional
# Parameters: scale not given: in the data most compounds retested in dose-response had high values
# Conditions: 5 µM
row,Structure (SMILES),Percent Effect
1,COc1ccc(C2CN(c3nc(C)cc(C)n3)CCN2C(C)=O)cc1 (stereo unspecified),87.97%
2,CCc1nc(NS(=O)(=O)c2cc(C)ccc2F)no1,7.249%
3,Fc1ccc(CN2CCC(c3n[nH]c4nccnc34)CC2)cc1F,-10.9%
4,Cn1cc(CN2CC[C@H]3O[C@@H](COCc4cccnc4)CC[C@H]32)cn1.O=C(O)C(F)(F)F.O=C(O)C(F)(F)F,-19.84%
5,COCc1nc(NCC2CCS(=O)(=O)C2)c2cnn(C)c2n1 (stereo unspecified),14.43%
6,Fc1cnc(N2CCCC3(CN(Cc4ccccc4)CCO3)C2)nc1.O=C(O)C(F)(F)F (stereo unspecified),8.099%
7,CC(C)NC(=O)N1CC[C@@H]2CN(S(C)(=O)=O)CCO[C@@H]2C1,112.1%
8,O=C(CNc1nc(C(F)(F)F)cs1)N1CCc2sccc2C1,8.259%
9,CC(=O)N1CC(=O)N(c2cccnc2)CC12CCN(Cc1nccs1)C2.O=C(O)C(F)(F)F.O=C(O)C(F)(F)F (stereo unspecified),-2.554%
10,O=C(c1ccccc1)N1CC2(CCNC2)OCc2ccccc21 (stereo unspecified),116.8%
11,CC(C)c1ccc(CN2CCC(CNS(=O)(=O)C3CC3)C2)cc1 (stereo unspecified),-21.58%
12,CCNC(=O)O[C@H]1COCCN(c2nc3ccccc3s2)C1,2.544%
13,CCc1cnc(N2CC3(CCN(S(=O)(=O)C4CC4)C3)C2)nc1,-6.098%
14,Cc1nc(CN2C(=O)C[C@@H]3[C@@H]2CCN3CC2CCOCC2)cs1.O=C(O)C(F)(F)F,145.4%
15,CN(C)C[C@@H]1CN(Cc2ccccc2C#N)C[C@@H]1CO,8.186%
16,CCn1cc(S(=O)(=O)Nc2nc3c(s2)CC(C)CC3)cn1 (stereo unspecified),98.13%
17,CC(C)(CNC(=O)c1ccc(Cl)o1)NC(=O)OC(C)(C)C,-6.326%
18,CC(C(=O)N1CCCN(c2ncccc2C#N)CC1)n1cccn1 (stereo unspecified),0.5745%
19,CCOc1cccc(CCNC(=O)Cc2ccccc2O)n1,-26.19%
20,CN1CCN(Cc2cn3c(n2)CN(C(=O)N2CCCC2)CC3)CC1,-9.344%
21,CN(CCc1ccncc1)Cc1nccn1Cc1ccccc1,0.009024%
22,O=C(CCO)N1CC2(CCN(c3ccccc3)C2)C1,3.033%
23,Cc1cccnc1CN1CCN(C(=O)CCn2ccc(=O)[nH]c2=O)CC1,-10.51%
24,CC(C(=O)N1CCOCC1)N1CCN(Cc2nccn2C)CC1 (stereo unspecified),114%
25,CCC(NC(=O)NCc1cc(Cl)ccc1OC)c1noc(C)n1 (stereo unspecified),-1.249%
26,CN1C[C@H](COCC2CC2)[C@H]2CCN(Cc3ccco3)CC[C@H]2C1=O,-20.01%

row,Structure (SMILES),Percent Effect
1,Cc1ccc(-c2noc(C(C)NS(C)(=O)=O)n2)cc1 (stereo unspecified),98.3%
2,Cc1cccc(C2CCCN(C(=O)CN3C(=O)CCNC3=O)C2)c1 (stereo unspecified),2.396%
3,Cc1cccc(N2CCC(NC(=O)CCCc3cccs3)CC2)n1,-12.55%
4,Cc1nc(C2CCN(C(=O)c3ccc(Cl)s3)CC2)cc(=O)[nH]1,-8.54%
5,Cc1cc(C)n(CC(C)CNC(=O)N(C)Cc2cc(C)on2)n1 (stereo unspecified),9.156%
6,O=C(O)C(F)(F)F.O=C(O)C(F)(F)F.O=C1[C@@H]2CCN(C3CCOCC3)C[C@@H]2OCCN1Cc1cccnc1,1.497%
7,COc1cc(CN2CCC3(CC2)[C@H](O)C[C@@H]3OCCO)ccc1F,8.427%
8,O=C1CC(N(C(=O)c2ccc(Oc3ccccc3)cc2)C2CC2)C(=O)N1 (stereo unspecified),-10.84%
9,COc1ccccc1S(=O)(=O)N1CCN(C)[C@@H]2CS(=O)(=O)C[C@@H]21,-4.767%
10,Cc1nc(C2CCCN(C(=O)CN3CCCC3=O)C2)sc1C (stereo unspecified),-7.822%
11,CCc1cc(O)nc(C2CCCN2C(=O)c2cc(C)no2)n1 (stereo unspecified),-6.64%
12,COc1nc2c(cc1C(=O)N(C)Cc1n[nH]c3c1CCCC3)CCC2,-1.669%
13,Cc1nn(C)c2nc(N(CCN(C)C)CC3CCCO3)sc12 (stereo unspecified),2.651%
14,CS(=O)(=O)NCC1CCCCN1C(=O)c1ccsc1 (stereo unspecified),-1.868%
15,CCN(CC)CC[C@H]1CN(C(=O)C2CCC2)CC[C@H]1CC(=O)O,-6.679%
16,CC(C)C(NC(=O)c1ccc(N2CCOCC2)nc1)c1cccs1 (stereo unspecified),15.66%
17,Cc1cc2occ(CC(=O)N3CCC(O)(CN(C)C)C3)c2cc1Cl (stereo unspecified),-55.74%
18,O=C1[C@H]2CN(S(=O)(=O)C3CC3)C[C@H]2CN1CC1CC1,100.8%
19,COCC(C)N(C)C(=O)NC1CCN(c2ncccn2)CC1 (stereo unspecified),0.8848%
20,CCN(Cc1nccn1C)C(=O)c1ccc(NCc2ccc(C)o2)nc1,12.06%
21,c1cnn(CC2CN(c3ncnc4sccc34)CCO2)c1 (stereo unspecified),-13.3%
22,CCc1nccn1C1CCCN(C(=O)c2ccc3nnc(C)n3c2)C1 (stereo unspecified),92.62%
23,CCCc1nc(CN2CCCCC2Cn2cncn2)cs1 (stereo unspecified),92.11%
24,COc1ccc(Oc2ccc(CNC(=O)C(C)n3cncn3)cn2)cc1 (stereo unspecified),-12.03%
25,COc1ccc(C(=O)N2CCCC2c2cnn(C)c2)cn1 (stereo unspecified),112.3%
26,Cc1cc(C(=O)NC2CC(=O)N(C(C)C)C2=O)c(C)n1C(C)C (stereo unspecified),-25.95%

row,Structure (SMILES),Percent Effect
1,N#Cc1ccc(CCC(=O)N2CCC(CN3CCOCC3)CC2)cc1,91.48%
2,CCn1cc(CN2CCCN(C(=O)CCSC)CC2)cn1,96.36%
3,Cc1ccc(-n2nc(C)c3c(C)cc(OCC(=O)NC(C)C)nc32)cc1,109.8%
4,COCCn1cc(C(=O)N2CCCC2c2cnn(C)c2)ccc1=O (stereo unspecified),-26.74%
5,c1csc(CN2CC[C@H]3O[C@@H](COCC4CC4)CC[C@H]32)c1,-24.01%
6,Cn1cc(CN2CCc3onc(C(=O)Nc4cccnc4)c3C2)cn1,104.3%
7,CC(C)c1ccc(NC2CCCN(Cc3ccncc3)C2)cc1 (stereo unspecified),-12.89%
8,CCN(CC)C(=O)c1nnn(-c2ccc(C)cc2)c1C1CC1,-3.028%
9,Cc1cc(CN(Cc2ccccc2)CC(O)c2cccs2)on1 (stereo unspecified),-11.7%
10,CCNC(=O)CN1CCCN(C(=O)C2CCCc3[nH]ncc32)CC1 (stereo unspecified),2.738%
11,CN1CCC(c2nc3ccc(-c4cccc(F)c4)cn3n2)CC1.O=C(O)C(F)(F)F,117.6%
12,CC(C)(NC(=O)Cc1ccccc1F)C(C)(C)C(=O)O,10.54%
13,Cc1ccc(NC(=O)N(C)C)c(C(=O)OCC(=O)NC2CCCC2)c1,-9.857%
14,CC(C)C(=O)N1CCN(S(=O)(=O)C2CC2)CC2(CC(=O)N(C)C2)C1 (stereo unspecified),-3.068%
15,CC(=O)N1CCN(Cc2ccc(OCc3nccn3C)cc2)CC1,94.07%
16,Cl.NC(CC1CCCC1)c1ccccc1 (stereo unspecified),-1.351%
17,Fc1cccnc1Oc1cc(F)c(CN2CCCC2)c(F)c1,105.5%
18,CCS(=O)(=O)N1CCO[C@H]2[C@H](OCC3CCCC3)CC[C@@H]21,-19.91%
19,O=C(c1ccncc1)N1CCC2(CC1)CCN(C(=O)c1cccnc1)C2,102.3%
20,Cl.Cl.c1cnc(NCc2cncc3c2CCN(Cc2ccoc2)C3)nc1,0.8556%
21,Cc1ccc(OCCCNC(=O)C2(C)CC(=O)N3C=CC=CC3=N2)cc1 (stereo unspecified),121.9%
22,O=C(NC1CCC1)[C@H]1C[C@@H]2[C@@H](C1)OCCN2CC1CC1.O=C(O)C(F)(F)F,-6.466%
23,CNCC(=O)N1CCC(c2cccc(Oc3ccccc3)n2)CC1,178.2%
24,CCc1nnc(CN(C)c2nccc(CCC(F)(F)F)n2)o1,-5.519%
25,Cc1ccsc1[C@@H]1CCN(C(=O)CCc2nc3ccccc3[nH]2)C[C@H]1O,-8.794%
26,N#Cc1cccc(S(=O)(=O)NC(=O)COCC(F)(F)F)c1,-9.311%

row,Structure (SMILES),Percent Effect
1,COC(=O)CN1N=C(C(=O)N2CCCC2)S(=O)(=O)c2ccccc21,18.69%
2,CCS(=O)(=O)N1CCC2(CCCC(=O)N2C)CC1,1.174%
3,CCN1CCN(c2ccc(C(=O)NCCn3ccnc3)cc2F)CC1,-30.24%
4,CCN1C(=O)C(c2ccccc2)CC12CCN(S(C)(=O)=O)CC2 (stereo unspecified),-8.52%
5,CN(c1ccc(C(=O)NCCCN2CCOCC2)c(Cl)c1)S(C)(=O)=O,-4.637%
6,Cc1ccccc1CNC(=O)CN1CCN(Cc2nccn2C)CC1,7.197%
7,COc1cncc(N2CCN(Cc3cccn3C)CC2)n1,-11%
8,CC(C)N(Cc1ccccc1)C(=O)NCCNC(=O)c1cccnc1,-12.62%
9,CS(=O)(=O)c1ccc(CN2CCCCC2c2ccc(F)cc2)cc1 (stereo unspecified),14.88%
10,CN(CC(=O)NC1CCOCC1)C1CCCN(c2cccnn2)C1 (stereo unspecified),137.1%
11,Nc1nc(Cn2ccnc2-c2cc(CN3CCCC3)cs2)cs1,4.037%
12,CN1CCOC(CNC(=O)CCc2cc(F)ccc2F)C1 (stereo unspecified),5.661%
13,Cc1cc(=O)n(CC(=O)NCC2CCCO2)c(-c2cccc(Cl)c2)n1 (stereo unspecified),14.67%
14,Cl.O=C(N1CCCC1)N1CCc2c(CNc3ncccn3)cncc2C1,-8.095%
15,Cc1ccc(-n2cc(CN3CCOCC(CN(C)C)C3)cn2)cc1C (stereo unspecified),-29.82%
16,Cc1nc(C)c(CC(=O)NCc2ccc(F)cc2F)s1,12.14%
17,Cc1ccc(F)cc1-n1c(CN(C)S(C)(=O)=O)n[nH]c1=O,117.3%
18,CNC(=O)[C@H]1C[C@@H]2CCN(CCc3ccccc3)C[C@@H]2O1.O=C(O)C(F)(F)F,-33.06%
19,CC(=O)NCC(=O)N1Cc2nccn2CC(COc2cccnc2)C1.O=C(O)C(F)(F)F (stereo unspecified),111.9%
20,CN1CCCC(CCC(=O)N2CCc3sc(C(=O)N(C)C)cc3C2)C1 (stereo unspecified),-22.79%
21,Cc1ccc(-c2n[nH]cc2CNCC2CCS(=O)(=O)C2)o1 (stereo unspecified),-39.75%
22,Cc1cc(C(=O)N2CCC3(CC2)COCCN(c2cccnc2)C3)[nH]n1.O=C(O)C(F)(F)F,-3.174%
23,CCCc1nnc(NC(=O)N2CCCC(NC(C)=O)C2)s1 (stereo unspecified),-6.221%
